Most compounds without a hit are left out; they make up all but 12% or so of the library.
JMJD2A Tudor – qHTS Assay for Inhibitors of JMJD2A-Tudor Domain | Lysine-specific demethylase 4A (Homo sapiens), O75164 | AlphaScreen JMJD2A-Tudor / H3K4me3 peptide binding | Potency, µM (titrated, usually from 114 µM), without a hit: top-dose activity change, negative = inhibition, actives largely listed as inhibitors | 390,000 tested, 4.4% active; note: % is set by controls: 0 for no effect and ±100 for the full control effect; nearly all actives have a fitted effect of over 50% in size
Target sequence (O75164 whole entry, looked up, the tested form may be a part): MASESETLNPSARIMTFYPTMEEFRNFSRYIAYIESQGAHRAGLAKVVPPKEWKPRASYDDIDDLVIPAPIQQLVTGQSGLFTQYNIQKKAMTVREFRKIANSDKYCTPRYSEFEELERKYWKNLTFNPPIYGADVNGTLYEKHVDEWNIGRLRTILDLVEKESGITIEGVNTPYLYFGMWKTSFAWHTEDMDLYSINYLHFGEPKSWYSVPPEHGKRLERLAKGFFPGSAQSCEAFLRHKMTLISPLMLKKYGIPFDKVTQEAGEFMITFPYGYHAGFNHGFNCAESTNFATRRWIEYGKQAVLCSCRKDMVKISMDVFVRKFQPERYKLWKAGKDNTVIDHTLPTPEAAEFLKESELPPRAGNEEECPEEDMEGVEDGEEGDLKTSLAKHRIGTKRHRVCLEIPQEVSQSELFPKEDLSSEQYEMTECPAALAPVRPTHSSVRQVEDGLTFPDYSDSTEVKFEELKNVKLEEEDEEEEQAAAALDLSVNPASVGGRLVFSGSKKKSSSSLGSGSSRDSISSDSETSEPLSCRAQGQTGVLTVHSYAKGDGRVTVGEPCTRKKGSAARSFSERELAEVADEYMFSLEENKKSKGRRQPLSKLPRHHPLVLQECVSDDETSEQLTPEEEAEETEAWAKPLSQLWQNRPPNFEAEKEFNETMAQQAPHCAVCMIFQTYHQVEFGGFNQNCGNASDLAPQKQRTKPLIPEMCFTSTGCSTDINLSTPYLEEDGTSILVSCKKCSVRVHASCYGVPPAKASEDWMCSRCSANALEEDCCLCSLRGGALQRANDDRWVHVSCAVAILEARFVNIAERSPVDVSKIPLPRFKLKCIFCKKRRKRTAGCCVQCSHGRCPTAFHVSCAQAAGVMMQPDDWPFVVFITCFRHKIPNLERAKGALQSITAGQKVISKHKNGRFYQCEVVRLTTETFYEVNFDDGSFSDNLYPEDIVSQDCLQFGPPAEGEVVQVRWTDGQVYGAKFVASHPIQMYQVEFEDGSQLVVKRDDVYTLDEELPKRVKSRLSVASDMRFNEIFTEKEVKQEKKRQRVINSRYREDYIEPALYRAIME
PLK1 PBD block – qHTS for Inhibitors of PLK1-PDB (polo-like kinase 1 - polo-box domain): Primary Screen; Serine/threonine-protein kinase PLK1 (Homo sapiens), P53350; Plk1 PBD binding of FITC phosphopeptide, fluorescence polarization; Potency, µM, for inactives: max response, negative = inhibition, usual class: inhibitors; 360,000 tested, 2.8% active; AID 720504, 2013; note: series mostly up to about 57 µM; % is set by controls: 0 for no effect and ±100 for the full control effect; nearly all actives have a fitted effect of over 65% in size
G9a inh – qHTS Assay for Inhibitors of Histone Lysine Methyltransferase G9a. 350,000 tested, 8.8% active. Histone-lysine N-methyltransferase EHMT2 (Homo sapiens), Q96KQ7. Potency, µM (highest dose often 102 µM), for inactives: at the top dose activity, negative = inhibition, actives largely listed as inhibitors. G9a H3K9 monomethylation, AlphaScreen, 2 h; note: % is set by controls: 0 for no effect and ±100 for the full control effect; nearly all actives have a fitted effect of over 75% in size
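Quantitative HTS format: methyltransferase activity on a biotin-tagged H3K9 peptide is measured by AlphaScreen, using a rabbit anti-monomethyl-H3K9 antibody with streptavidin donor and anti-IgG acceptor beads. Final levels are 20 nM enzyme, 500 nM peptide, 20 uM SAM; 2 h RT.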
HP1b binding inh – HTS for Inhibitors of HP1-beta Chromodomain Interactions with Methylated Histone Tails; Chromobox protein homolog 1 (Homo sapiens), P83916; AlphaScreen HP1-beta / biotin-H3K9me3 peptide binding; Potency, µM (titrated, usually from 114 µM), without a hit: at the highest dose activity change, negative = inhibition, actives largely listed as inhibitors; 390,000 tested, 0.56% active; note: nearly all actives have a fitted effect of over 70% in size
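HP1-beta protein (50 nM final) preincubated 30 min at room temperature with biotinylated H3(1-18)K9me3 peptide (50 nM) in PBS pH 7.4, 0.01% Tween-20, then compound added for 30 min. AlphaScreen streptavidin donor/nickel chelate acceptor beads (10 ug/mL final), 30 min dark, luminescence read.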
Sfp inh – qHTS Assay for Inhibitors of Bacillus subtilis Sfp phosphopantetheinyl transferase (PPTase); 4'-phosphopantetheinyl transferase ffp (Bacillus subtilis), Q9F4F7; 310,000 tested, 3.5% active; Biochemical Sfp PPTase activity, qHTS; Potency, µM, without a hit: largest response in the series, negative = inhibition, actives largely listed as inhibitors;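 note: the enzyme is Sfp with the accession as filed and its product quenches rhodamine fluorescence; 0% = enzyme reaction without inhibitor and -100% = no enzyme wells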
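With Hepes-Na pH 7.6 buffer containing 10 mM MgCl2, Sfp (15 nM) modified BHQ-2-YbbR (12.5 uM) using rhodamine-CoA (5 uM). Two reads 30 minutes apart at 525/598 nm yielded each well's rate.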
BAZ2B block – qHTS Assay for Inhibitors of BAZ2B. Bromodomain adjacent to zinc finger domain protein 2B (Homo sapiens), Q9UIF8. AlphaScreen BAZ2B-H3K14Ac peptide displacement. Potency, µM (highest dose often 114 µM), for inactives: at the top dose activity change, negative = inhibition, hits mostly inhibitors. 360,000 tested, 4.4% active; note: % is set by controls: 0 for no effect and ±100 for the full control effect; nearly all actives have a fitted effect of over 60% in size
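BAZ2B (50 nM) with biotin-H3(5-23)K14Ac peptide (50 nM) in PBS pH 7.4, 0.01% Tween-20, preformed 30 min, then compound 30 min at room temperature; top concentration 110uM. AlphaScreen streptavidin donor/nickel chelate acceptor beads (10 ug/mL final), 20 min dark, signal read.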
* marks the source's active call; other numbers are inactive results; ? = inconclusive; · = not tested or not shown; ! = not active in a repeat; [ ] = another dose, or the depositor's remark. Calls come from the whole dose curve; as a rule, active = well fitted curve in the direction sought with a large enough effect; inconclusive = small, poorly fitted or top-dose-only effect, or another doubt; inactive = no such curve, though single readings can be large; an effect the other way counts as inactive or inconclusive. Potency is the fitted concentration of half-maximal effect.

SMILES	JMJD2A Tudor	PLK1 PBD block	G9a inh	HP1b binding inh	Sfp inh	BAZ2B block
Clc1ccc(C(Cn2ccnc2)OCc2csc3c(Cl)cccc23)c(Cl)c1 (configuration not stated)	28µM*	2%	13µM*	7%	·	10µM*
CCc1nnc(NC(=O)CSc2ccc(-c3ccco3)nn2)s1	9%	0%	22µM*	17%	28µM*	50µM*
O=C1NC(=S)NC(=O)C1=Cc1ccc(OCc2ccccc2)cc1	79µM*	2.7µM*	·	-9%	·	·
COC(=O)c1ccc(NC(=O)c2cccn(Cc3ccccc3C)c2=O)cc1	-14%	·	7%[59 µM]	20%[57 µM]	·	4%
O=C1C=CC(=O)c2c1ccc1c2ccc2ccccc21	·	·	5µM*	·	3.5µM*	·
CN1C2CCC1CC(OC(c1ccc(F)cc1)c1ccc(F)cc1)C2 (configuration not stated)	·	·	12%[59 µM]	·	12%	·
CCN1C(=O)C(=C2C=C(C)OC(C)=C2)C(=O)N(CC)C1=S	-8%	0%	-17%	22%	14%	-25%
O=c1[nH]c(=O)n(CCC2=CCCCC2)c(O)c1/C=N/Nc1ccccc1	-31%	-13%	3.5µM*	51%	2%	-24%
C[C@@H](COc1ccccc1)N(CCCl)Cc1ccccc1	·	·	2%[21.5 µM]	·	14%	·
O=C(Oc1ccccc1)N1CCC2(CC1)CN(Cc1ccncc1)C2	·	·	37%[12.7 µM]	·	5%	·
COc1ccc(CN2C(=O)NC(=O)/C(=C/c3ccoc3)C2=O)cc1	56µM*	2.4µM*	18µM*	22µM*	?	50µM*
O=C(O)c1ccc2c(c1)C1C(Cl)C(Sc3ccccc3[N+](=O)[O-])CC1C(c1cccc([N+](=O)[O-])c1)N2 (configuration not stated)	-22%[11.4 µM]	19µM*	20µM*	40µM*	?	18µM*
CCC(C)n1c(=O)[nH]c(C)c(Br)c1=O (configuration not stated)	·	·	·	·	12%	·
N#CC(O[C@@H]1OC(COC2OC(CO)C(O)C(O)[C@@H]2O)C(O)C(O)C1O)c1ccccc1 (some centres not stated)	·	·	-38%[2.33 µM]	·	24%	·
COCCNC(=O)c1c(N)n(Cc2ccco2)c2nc3ccccc3nc12	25%	-11%	3%	71%	-26%	-2%
O=C(O)CCC(CP(=O)(O)O)C(=O)O (configuration not stated)	·	·	·	·	-7%	·
COCCN(CCOC)C(=O)CCn1c(=O)oc2ccccc21	?	-5%	?	16%	0%	-4%
Cc1ccc(N=Nc2cc(C)ccc2N)cc1	?	-12%	·	?	-8%	7.9µM*
CCCCCN1C(=O)c2cc(OC)ccc2[C@@]2(C(=O)OCC)Cc3cc(Cl)ccc3[C@@H]12	·	4.7µM*	·	·	·	·
O=C1OC(c2cc(I)c(O)c(I)c2)(c2cc(I)c(O)c(I)c2)c2ccccc21	·	·	7.1µM*	·	40µM*	·
CC(=O)O[C@@H]1C[C@@]2(C)C(c3ccoc3)C[C@H]3O[C@]32[C@]2(C)C(=O)C(O)=C3C(C)(C)C(=O)C=C[C@]3(C)C12 (some centres not stated)	·	·	·	·	-6%	·
O=[N+]([O-])c1ccc(-c2[se]c3ccccc3c2I)cc1	·	·	?	·	-21%	·
Cc1cc(SCC(=O)N/N=C/c2ccco2)nc2ccccc12	-27%	-3%	·	14%	5%	?
COP(=O)(OC)C1(O)C(=O)Nc2ccc(Br)cc21 (configuration not stated)	-14%	-14%	8.9µM*	26%	-1%	-4%
O=C(CNC(=O)OCc1ccccc1)Nc1ccc(Br)cc1C(=O)c1ccccc1Cl	-4%	2%	10%	7%	28µM*	10%
SMILES	JMJD2A Tudor	PLK1 PBD block	G9a inh	HP1b binding inh	Sfp inh	BAZ2B block
CCCCCCCCCCCCCC(=O)O[C@@H]1[C@@H](C)[C@@]2(O)[C@@H](C=C(CO)C[C@@]3(O)C(=O)C(C)=C[C@@H]23)C2C(C)(C)[C@@]21OC(C)=O (some centres not stated)	·	·	7.9µM*!	·	·	·
CC[N+](CC)(CC)CCOc1cccc(OCC[N+](CC)(CC)CC)c1OCC[N+](CC)(CC)CC	22µM*	-11%	5.3µM*!	25%	?	-38%
C[N+]1(C)CCN(c2ccccc2)CC1	45µM*	-3%	8.4µM*!	0%	19%	-32%
CCc1ccc(OCC(=O)N2CCN(CCc3ccccn3)CC2)cc1	-14%	·	-3%[59 µM]	43%	·	-4%
CC(=O)N1N=C(c2c(O)n(C)c(=O)n(C)c2=O)CC1c1ccccc1 (configuration not stated)	-29%	-7%	40µM*	55%	-15%	-22%
CS(=O)(=O)NNP(=O)(NNS(C)(=O)=O)NC(=O)c1ccc(Br)cc1	-17%	-5%	45µM*	44%	7%	-14%
CSCCC(=O)Nc1cc(S(=O)(=O)N2CCOCC2)ccc1N1CCN(C)CC1	-16%	-17%	?	19%	20%	-2%
C[N+]1(C)C2CC[C@H]1CC(OC(=O)[C@@H](CO)c1ccccc1)C2 (some centres not stated)	·	·	-3%[59 µM]	·	8%	·
CCOC(=O)[C@]12Cc3ccsc3[C@H]1N(Cc1ccccc1)C(=O)c1ccccc12	6%	-15%	·	60%	·	·
NC(=NCCc1ccc(I)cc1)SCCCc1cnc[nH]1	·	·	?	·	8%	·
Cc1ccc(C)c(NC(=O)c2cc[n+](C)cc2)c1	-27%	-2%	32µM*	32%	2%	-25%
COc1ccc(-c2cc(C(=O)N3CCN(c4ccccc4OC)CC3)c3cc(C(C)C)ccc3n2)cc1	-25%	·	-8%[59 µM]	20%	·	?
Cc1ccc(-n2c(O)c(/C=C3/C(c4ccccc4)=Nc4ccccc43)c(=O)[nH]c2=O)cc1	?	8.4µM*	35µM*	-31%	-24%	?
COc1cc(C(=O)OCc2cc(=O)c(O)co2)ccc1OC(F)F	-9%	-2%	?	15%	13%	?
C=CCN1C(=O)NC(=O)/C(=C/c2ccoc2)C1=O	?	8.4µM*	-23%[59 µM]	-19%	-29%	0%
CN(CC(=O)N[C@H](CO)Cc1ccccc1)C(=O)[C@H](CCS(C)=O)NC(=O)[C@@H](N)Cc1ccc(O)cc1 (some centres not stated)	·	·	44%[59 µM]	·	15%	·
Cc1ccc(N2C(=O)NC(=O)C3(Cc4ccccc4N4CCN(c5ccccc5)CC43)C2=O)cc1 (configuration not stated)	-33%	-15%	7.1µM*	14%	-12%	-32%
O=c1cc(-c2ccc(O)c(O)c2)oc2cc(O)cc(O)c12	45µM*	-6%	10µM*	-15%	?	79µM*
Cc1cc(/C=C2/C(=O)NC(=O)N(Cc3ccco3)C2=O)c(C)n1-c1ccccc1O	?	-24%	·	-8%	6%	35µM*
COc1ccc(OCCOc2cccc(C=C3C(=O)NC(=O)NC3=O)c2)cc1	·	·	?	·	-86%	-36%
COc1ccc2c(c1)[C@@]13CCCCC1[C@@H](C2)N(C)CC3 (some centres not stated)	·	·	-37%[2.33 µM]	·	-7%	·
S=P(Nn1cnnc1)(c1ccc(Br)cc1)c1ccc(Br)cc1	-25%	-10%	-21%	25%	79µM*	-5%
